Source: PubChem BioAssay
Rows were chosen to be rich in hits. Some 0.92% of all compounds tested hit in one or more screens of this group.
LmPK inhibitor – LmPK (Leishmania mexicana) enzyme inhibition | 290,000 compounds, 0.37% hits | Potency, µM (highest dose often 57.5 µM), most hits filed as inhibitors | purified LmPK, Kinase-Glo ATP luminescence, 1 h | Q27686
Target sequence (Q27686 whole entry, looked up): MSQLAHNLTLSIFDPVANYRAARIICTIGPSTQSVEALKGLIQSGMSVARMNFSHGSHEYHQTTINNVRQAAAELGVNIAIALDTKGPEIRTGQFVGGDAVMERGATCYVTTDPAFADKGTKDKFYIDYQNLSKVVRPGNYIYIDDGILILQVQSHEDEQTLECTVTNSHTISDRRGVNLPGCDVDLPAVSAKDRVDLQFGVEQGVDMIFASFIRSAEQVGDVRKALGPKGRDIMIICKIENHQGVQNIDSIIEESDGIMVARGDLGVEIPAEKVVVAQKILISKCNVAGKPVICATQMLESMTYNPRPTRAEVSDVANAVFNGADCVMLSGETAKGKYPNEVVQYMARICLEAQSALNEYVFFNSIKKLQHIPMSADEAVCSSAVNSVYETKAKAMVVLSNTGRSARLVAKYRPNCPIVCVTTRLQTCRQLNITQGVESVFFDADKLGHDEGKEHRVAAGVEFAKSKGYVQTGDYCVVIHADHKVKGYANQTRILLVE
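Kinase-Glo luminescence read after 1 h RT reaction of 0.1 nM LmPK with 0.5 mM PEP and 0.1 mM ADP. Activity scaled between uninhibited and enzyme-free controls.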
NS1 function inh – inhibitors of influenza NS1 protein function; Potency, µM (doses to about 46.1 µM); 270,000 compounds, 0.4% hits; AID 2326; calls by dose curve; also: actives are rising curves; nearly all actives have a fitted effect of over 50% in size
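Read-out: OD600 growth recovery of NS1-expressing budding yeast. Cells grown overnight at 30C in -URA glucose medium, washed, resuspended and diluted 1:100 in 2% galactose assay medium, pH 6.0. Same strain lacking NS1 served as positive control.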
RE007 growth inh – less growth of the S. pombe RE007 Vpr strain. 360,000 compounds, 0.21% hits. S. pombe RE007 Vpr strain, BacTiter-Glo ATP luminescence, 24 h. Potency, µM (top dose mostly 92.2 µM), actives largely listed as inhibitors; active = well fitted falling curve with a large enough effect; also: nearly all actives have a fitted effect of over 50% in size
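Fission yeast strain RE007, carrying one chromosomally integrated HIV-1 vpr copy, was seeded at OD 0.01 in PMG+AL medium with 23 nL pinned compound. After 24 h at 30 °C and 99% humidity, viability was read by BacTiter-Glo luminescence.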
AMA1 RON2 block – inhibitors of Plasmodium falciparum AMA1-RON2 interaction; AlphaScreen AMA1-biotinylated RON2 peptide binding; 360,000 compounds, 0.2% hits; Potency, µM (series often up to 58.2 µM), hits mostly inhibitors; also: nearly all actives have a fitted effect of over 45% in size
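AMA1 (3D7) with his tag at 25 nM final met compounds first, then biotinylated RON2 peptide at 25 nM; detection used donor plus acceptor beads, 10 µg/mL apiece, read by AlphaScreen after 30 min at room temperature.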
TbPYK inhibitor – inhibitors of Trypanosoma brucei pyruvate kinase; Q57TT1; TbPYK enzyme, Kinase-Glo Plus ATP luminescence, 45 min; Potency, µM (doses to about 76.8 µM), hits mostly inhibitors; 410,000 compounds, 0.12% hits; AID 624173; also: nearly all actives have a fitted effect of over 50% in size
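Glycolytic pyruvate kinase of T. brucei was incubated with substrate, test compound and 130 uM ADP for 45 minutes at room temperature. Luminescent Kinase-Glo Plus signal was measured after 10 minutes.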
NS1 inh valid – validation of influenza NS1 protein function inhibitors | shares compounds with NS1 function inh | 1,400 tested, under 10 active | activity change, negative = inhibition, % at 32.9 µM | influenza NS1 function cell assay, 15-point titration; calls by dose curve
A number is an active result; – = inactive; ? = inconclusive; · = no result shown; [ ] = remark or other dose. Unless noted, calls follow the shape of the dose curve; as a rule, active = well fitted curve in the direction sought with a large enough effect; inconclusive = small, poorly fitted or top-dose-only effect, or another doubt; inactive = no such curve, though single readings can be large; an effect the other way counts as inactive or inconclusive.

SMILES	LmPK inhibitor	NS1 function inh	RE007 growth inh	AMA1 RON2 block	TbPYK inhibitor	NS1 inh valid
O=C1CC(N2CCN(c3ccccc3)CC2)C(=O)N1c1cccc(Br)c1 (stereo unspecified)	–	–	?	–	–	·
c1ccc(-c2ccc(C3=Nn4c(Cn5nnc6ccccc65)nnc4SC3)cc2)cc1	–	13µM	–	–	–	?
CCOC(=O)COc1c(OC)cc(Cl)cc1C1Nc2ccccc2C(=O)N1c1ccc(F)cc1 (stereo unspecified)	–	13µM	–	–	–	–
Cc1ccc(/C=N/n2c(-c3ccccc3)csc2=S)cc1	·	·	·	·	–	·
COc1ccc(-n2c(=S)[nH]c3cc(C(=O)NCc4ccco4)ccc3c2=O)c(OC)c1	–	12.6µM	–	–	–	–
COC(=O)C1=C(C(=O)OC)[C@@H]2N(C)c3ccccc3[C@@]23C[C@@H](C(=O)OC)N(S(=O)(=O)c2ccc(OC)cc2)C3=N1	–[11.5 µM]	·	·	·	·	·
COc1ccc(-c2ccc(-c3nc4c(c(=O)[nH]c(=O)n4Cc4ccccc4)n3C)o2)c([N+](=O)[O-])c1	–	3.55µM	–	–	–	–
COc1cc(OC)c(NC(=O)CC(c2cccs2)N2Cc3ccccc3C2=O)cc1Cl (stereo unspecified)	·	·	·	·	–	·
CSc1ccc(C(c2c(C)[nH][nH]c2=O)c2c(C)[nH][nH]c2=O)cc1	–	3.2µM	–	–	–	?
O=C(NCC(c1cccnc1)N1CCc2ccccc21)C(=O)Nc1ccccc1F (stereo unspecified)	·	·	·	·	–	·
